Experimental findings from PubChem BioAssay (NCATS) are described below.

“And” between values parts separate entries of the source, which are not always exact repeats. Identical values can stand only once. Records with an inconclusive call do not appear. The source made the active and inactive calls. Unless noted, calls follow the shape of the dose curve; as a rule, active = well fitted curve in the direction sought with a large enough effect; inconclusive = small, poorly fitted or top-dose-only effect, or another doubt; inactive = no such curve, though single readings can be large; an effect the other way counts as inactive or inconclusive. Peptide text beside a SMILES is read from it.

Experiment [1] deals with Glutathione peroxidase 1 (Homo sapiens) (UniProt P07203). Nature of the experiment: Primary qHTS Assay for Inhibitors of Recombinant Selenoprotein Glutathione Peroxidase 1 (GPX1) (AID 1845191). Also: nearly all actives have a fitted effect of over 65% in size. Also: potency is read from the fitted curve at half-maximal effect. The essentials:
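GR-coupled assay: compounds preincubated 30 min at room temperature with GPX1, then reaction started with CHP; final 10 nM GPX1, 1 mM GSH, 0.5 mM CHP, 0.5 mM NADPH, 100 nM GR, 0.01% BSA, pH 7.5 Tris buffer. NADPH fluorescence (340/450 nm) read at 0 and 15 min.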
Background: In qHTS, concentration-response curves come from the screen itself.

Experiment [2] has as its target Phospholipid hydroperoxide glutathione peroxidase GPX4 (Homo sapiens) (UniProt P36969). Nature of the experiment: Primary qHTS Assay for Inhibitors of Recombinant Selenoprotein Glutathione Peroxidase 4 (GPX4) (AID 1845192). Also: nearly all actives have a fitted effect of over 65% in size. Also: potency is read from the fitted curve at half-maximal effect. The essentials:
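GR-coupled assay: recombinant GPX4 preincubated 30 min with compound at room temperature; final 200 nM GPX4, 1 mM GSH, 0.5 mM cumene hydroperoxide, 0.5 mM NADPH, 100 nM GR, 0.01% BSA, pH 7.5 Tris. NADPH fluorescence (340/450 nm) read at 0 and 15 min.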

Experiment [3] can be described thus: NCATS anti-infectives library activity on the primary C. elegans qHTS viability assay (AID 1745855; calls by dose curve; also: potency is read from the fitted curve at half-maximal effect). The method, boiled down:
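Viability is taken from GFP fluorescence of PE254-GFP-FLuc C. elegans imaged by laser cytometry over 7 days. Ten L1 worms per well grow at 21 °C on TOP10 E. coli capsules with titrated compound; levamisole marks toxicity.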

Experiment [4] addresses Luciferin 4-monooxygenase (Photinus pyralis) (UniProt P08659). Put plainly: Primary firefly luciferase (FLuc) qHTS assay for identification of artifact compounds. (AID 1845220). Also: nearly all actives have a fitted effect of over 60% in size. The essentials: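 D-luciferin and ATP (10 uM each, final) in Tris acetate buffer pH 7.6 were incubated with compounds for 15 min at room temperature. The reaction was started with 10 nM Photinus pyralis luciferase and luminescence read after 5 min. Percent inhibition was fitted to a 4-parameter Hill equation.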

Experiment [5] in a line: Primary fluorescence-based thiol-reactive (MSTI) qHTS assay for identification of artifact compounds. (AID 1845221).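 Also: series mostly up to about 54 µM; thiol-reactive compounds lower the probe fluorescence signal; nearly all actives have a fitted effect of over 65% in size.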 The essentials: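 Curve-fitted percent inhibition (4-parameter Hill) derived from fluorescence, Ex 525/Em 598 nm, scaled with Acetyl-MSTI and MSTI; 1 h incubation at room temperature.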
A short description of experiment [6]: Viability counterscreen for antagonist of constitutive androstane receptor (CAR) against the NCATS DSHEA and TCM libraries (AID 1794837).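 Also: compound exposure lasted 24 h before viability reading.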 The method, boiled down:
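HepG2-CYP2B6-hCAR cells, 2,500/well, were exposed 24 hr at 37C to substances together with 48 uM CITCO (final). Viability was read as CellTiter-Fluor fluorescence (Ex/Em 405/540 nm) after 1 hr.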
On the technique in general: Counterscreens check selectivity or assay interference.

Experiment [7] can be described thus: Viability counterscreen for agonist of constitutive androstane receptor (CAR) against the NCATS DSHEA and TCM libraries (AID 1794838).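 Also: HepG2 cells with CYP2B6 reporter and hCAR plus 0.75 µM PK11195 antagonist.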 The essentials:
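HepG2-CYP2B6-hCAR cells (2,500/well) treated 24 h at 37C with compounds plus 0.75 uM PK11195; viability read by CellTiter-Fluor fluorescence, Ex/Em 405/540 nm.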

The target of experiment [8] is Nuclear receptor subfamily 1 group I member 3 (Homo sapiens) (UniProt Q14994). Put plainly: Primary qHTS for agonist of constitutive androstane receptor (CAR) against the NCATS DSHEA and TCM libraries (AID 1794839).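 Also: HepG2 cells expressing human CAR with a CYP2B6 reporter plus PK11195 antagonist.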 The essentials: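 HepG2-CYP2B6-hCAR cells, 2,500/well, attached 5 h, then dosed with 0.75 µM PK11195 (final) for 24 h at 37 °C. Luciferase luminescence read (ONE-Glo); CellTiter-Fluor viability (Ex/Em 405/540 nm) in same wells; CITCO positive control.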
Sequence of Nuclear receptor subfamily 1 group I member 3 (Homo sapiens) (Q14994 whole entry, looked up): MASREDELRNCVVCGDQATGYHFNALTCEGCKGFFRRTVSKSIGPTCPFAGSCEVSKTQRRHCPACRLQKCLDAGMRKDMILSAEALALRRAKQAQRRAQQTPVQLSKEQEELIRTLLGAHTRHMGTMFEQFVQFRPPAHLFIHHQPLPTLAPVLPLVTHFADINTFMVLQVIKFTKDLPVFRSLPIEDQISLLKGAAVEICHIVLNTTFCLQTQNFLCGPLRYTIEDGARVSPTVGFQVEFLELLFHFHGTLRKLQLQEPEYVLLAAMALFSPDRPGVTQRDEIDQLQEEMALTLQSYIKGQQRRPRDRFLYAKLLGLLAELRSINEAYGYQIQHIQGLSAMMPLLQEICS

Experiment [9] can be described thus: HepG2 viability counterscreen (readout 2: ATP content) against the NCATS DSHEA and TCM libraries (AID 1794840). The method, boiled down:
(§1)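 HepG2 cells, 1,000/well, attached ~4 h, then exposed ~24 h at 37C to substances. Protease activity read by fluorescence of 25 uM GF-AFC (Ex/Em 380/510 nm) after 30 min; ATP then by CellTiter-Glo luminescence.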

Experiment [10] is described as follows: HepG2 viability counterscreen (readout 1: protease activity) against the NCATS DSHEA and TCM libraries (AID 1794841).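 Also: cells exposed to compounds for about 24 h before the protease read.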 The essentials:
as §1

Sequence of Phospholipid hydroperoxide glutathione peroxidase GPX4 (Homo sapiens) (P36969 whole entry, looked up): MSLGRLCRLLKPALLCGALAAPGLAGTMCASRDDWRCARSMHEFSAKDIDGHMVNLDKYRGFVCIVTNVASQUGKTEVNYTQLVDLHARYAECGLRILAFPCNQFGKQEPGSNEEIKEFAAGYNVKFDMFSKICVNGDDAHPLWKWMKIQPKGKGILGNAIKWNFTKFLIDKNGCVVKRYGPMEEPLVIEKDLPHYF
Sequence of Glutathione peroxidase 1 (Homo sapiens) (P07203 whole entry, looked up): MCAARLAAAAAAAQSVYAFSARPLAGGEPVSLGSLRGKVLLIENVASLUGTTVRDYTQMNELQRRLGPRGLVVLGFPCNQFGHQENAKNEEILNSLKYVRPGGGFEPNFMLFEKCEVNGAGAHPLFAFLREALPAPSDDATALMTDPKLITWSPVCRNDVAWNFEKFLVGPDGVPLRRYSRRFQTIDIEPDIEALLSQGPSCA

As to `CC(C)[N+]1(C)[C@@H]2CC[C@H]1CC(OC(=O)C(CO)c1ccccc1)C2` (some centres undefined), the Potency result in experiment [1] and in experiment [2] was “inactive” throughout.

Turning to `CCOC(=O)C1=C[C@@H](OC(CC)CC)[C@H](NC(C)=O)[C@@H](N)C1`, the Potency entry in experiment [3], in [1] and in experiment [2] was “inactive” throughout.

For the compound `COc1c2occc2cc2ccc(=O)oc12`, the Potency entry in experiment [1] and in experiment [2] was “inactive” throughout.

On to `CCOc1cc(CC(=O)N[C@@H](CC(C)C)c2ccccc2N2CCCCC2)ccc1C(=O)O`, for which the Potency result in [1] and in [2] was “inactive” each time.

In the case of `Clc1ccc(C(Cn2ccnc2)OCc2ccsc2Cl)c(Cl)c1` (centres undefined), the Potency result in [1] and in experiment [2] was “inactive” in each case.

For the compound `Nc1nc(N)c(N=O)c(OCC2CCCCC2)n1`, the Potency entry in experiment [1] and in [2] was “inactive” in each case.

With `CCCCCCCCCCCCCCCCCCCCCCO`, the Potency result in experiment [1] and in [2] was “inactive” in each case.

On to `O=C1c2c(O)cc(O)cc2OC(c2ccc(O)c(O)c2)C1O` (centres undefined), for which the Potency entry in [1] and in experiment [2] was “inactive” throughout.

`CC(C)C[C@H](NC(=O)[C@H](Cc1ccccc1)NC(=O)c1cnccn1)B(O)O`: in experiment [3], the Potency was 2300 nM (active). The Potency result in experiment [1], in experiment [2], in experiment [4] and in experiment [5] was “inactive” each time.

For the compound `CCCCN(CCCC)CCC(O)c1cc2c(Cl)cc(Cl)cc2c2cc(C(F)(F)F)ccc12` (centres undefined), the Potency entry in experiment [1] and in experiment [2] was “inactive” each time.

Take `NC(=NCc1ccccc1)NC(=O)c1nc(Cl)c(N)nc1N`: the Potency result in experiment [1] is “inactive”.

For the compound `CCCCc1ccc2nc(NC(=O)OC)[nH]c2c1`, the Potency result in [1] and in experiment [2] was “inactive” each time.

In the case of `O=C(O)c1cn(-c2ccc(F)cc2)c2cc(N3CCNCC3)c(F)cc2c1=O`, the Potency result in experiment [1] and in [2] was “inactive” each time.

Turning to `CC[C@]1(O)C[C@H]2CN(CCc3c([nH]c4ccccc34)[C@@](C(=O)OC)(c3cc4c(cc3OC)N(C=O)[C@H]3[C@@](O)(C(=O)OC)[C@H](OC(C)=O)[C@]5(CC)C=CCN6CC[C@]43[C@@H]65)C2)C1`, the Potency result in experiment [1] and in [2] was “inactive” each time.

As to `CCN(CC)CCOc1ccc(Cc2ccccc2)cc1`, the Potency result in experiment [1] and in [2] was “inactive” in each case.

As for `O=C(O)CCNC(=O)c1ccc(N=Nc2ccc(O)c(C(=O)O)c2)cc1`, the Potency entry in experiment [1] and in [2] was “inactive” in each case.

Consider `Cc1cc(C2CCCCC2)n(O)c(=O)c1`, for which the Potency result in experiment [1] and in experiment [2] was “inactive” throughout.

`CC(C)[C@H](N)C(=O)OCCOCn1cnc2c(=O)[nH]c(N)nc21`: the Potency entry in experiment [1] and in experiment [2] was “inactive” in each case.

Consider `Cc1cc(O)c2c(c1)C(=O)c1cc(O)cc(O)c1C2=O`, for which the compound was classed as inactive in experiment [6], in [7], in experiment [8], in [9] and in experiment [10]. Further, the Potency entry in experiment [1] and in [2] was “inactive” each time.

In the case of `N=C(N)c1ccc2cc(OC(=O)c3ccc(N=C(N)N)cc3)ccc2c1`, the Potency result in experiment [3] and in experiment [2] was “inactive” throughout.

As for `N=C(N=C(N)N)N1CCOCC1`, the Potency result in experiment [3] is “inactive”.

`Cc1cccc(C)c1OCC(=O)N[C@@H](Cc1ccccc1)[C@@H](O)C[C@H](Cc1ccccc1)NC(=O)[C@H](C(C)C)N1CCCNC1=O`: the Potency result in [1] and in experiment [2] was “inactive” in each case.

Turning to `CN(C)C(=O)COC(=O)Cc1ccc(OC(=O)c2ccc(N=C(N)N)cc2)cc1`, the Potency entry in [1] and in [2] was “inactive” throughout.

Take `CC(C)c1ccc2c(c1)c(SC(C)(C)C)c(CC(C)(C)C(=O)O)n2Cc1ccc(Cl)cc1`: the Potency entry in experiment [1] and in experiment [2] was “inactive” each time.

For `CCCc1cc(=O)[nH]c(=S)[nH]1`, the Potency result in experiment [1] and in experiment [2] was “inactive” throughout.

Turning to `COc1cc(OC)c(C(=O)CCCN2CCCC2)c(OC)c1`, the Potency entry in [1] and in experiment [2] was “inactive” each time.

In the case of `O=C(NCC1CCCCN1)c1cc(OCC(F)(F)F)ccc1OCC(F)(F)F` (centres undefined), the Potency result in experiment [1] and in [2] was “inactive” throughout.

Regarding `COc1cc2nc(N3CCN(C(=O)C4CCCO4)CC3)nc(N)c2cc1OC` (centres undefined), the Potency result in [1] and in [2] was “inactive” in each case.

As to `CC(C)Oc1ccc2c(=O)c(-c3ccccc3)coc2c1`, the Potency entry in experiment [1] and in experiment [2] was “inactive” each time.

Turning to `Nc1ncn([C@H]2C[C@H](O)[C@@H](CO)O2)c(=O)n1`, the Potency entry in experiment [1] and in [2] was “inactive” throughout.

For `COC(=O)[C@H](Cc1ccccc1)NC(=O)[C@@H](N)CC(=O)O` (H-Asp-Phe-OMe), the Potency result in [1] and in experiment [2] was “inactive” throughout.

`CC(C)c1ccc2oc3nc(N)c(C(=O)O)cc3c(=O)c2c1`: the Potency in experiment [1] is 22.7 µM (active) and 16.3 µM (active); in experiment [2], 12.8 µM (active) and 8.06 µM (active).

For the compound `CCCOc1ccc2nc(NC(=O)OC)[nH]c2c1`, the Potency entry in [1] and in experiment [2] was “inactive” in each case.

As for `CN1CCC(=C2c3ccccc3CCc3sccc32)CC1`, the Potency result in experiment [1] and in [2] was “inactive” each time.

Regarding `O=C(CCc1ccc(O)cc1)c1c(O)cc(O)cc1O`, the Potency entry in [1] and in experiment [2] was “inactive” throughout.

`Cc1ncc([N+](=O)[O-])n1CC(C)O` (centres undefined): the Potency entry in [1] and in experiment [2] was “inactive” in each case.

`COc1cc2c(cc1OC)C1CC(=O)C(CC(C)C)CN1CC2` (centres undefined): the Potency result in experiment [1] and in experiment [2] was “inactive” throughout.

Regarding `C[C@@H](N)C1CCC(C(=O)Nc2ccncc2)CC1` (some centres undefined), the Potency entry in experiment [1] and in [2] was “inactive” throughout.

Consider `Nc1ccn([C@@H]2O[C@H](CO)[C@@H](O)C2O)c(=O)n1` (some centres undefined), for which the Potency result in experiment [1] and in experiment [2] was “inactive” in each case.

Turning to `CCc1nc(N)nc(N)c1-c1ccc(Cl)cc1`, the Potency entry in experiment [1] and in experiment [2] was “inactive” throughout.

For `CC(C)(S)[C@@H](N)C(=O)O`, the outcome in experiment [1] was “inactive [at 4.49 µM]”; in [2], “inactive [at 4.52 µM]”.
